A selection: hits, their analogues and other compounds. The true share with any hit is near 7.5%.
NPC1 prom act: activates the NPC1 promoter; Huh7 NPC1 promoter luciferase reporter, 24 h; Potency, µM (doses to about 9.22 µM), inactives show top-dose activation, hits mostly activators; 320,000 compounds, 2.4% hits; AID 485313; further: % of control where 0% means no effect; nearly all actives have a fitted effect of over 60% in size
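Cells: Huh7 expressing luciferase under the NPC1 promoter, 1500/well. Seeded 2 h, compound added, incubated 24 h at 37 °C. Luciferase reagent, 10 min ambient, then luminescence.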
ELG1 genotoxic: induces genotoxicity in HEK293T cells with luciferase-tagged ELG1. Potency, µM (series often up to 46 µM), inactives show top-dose activity change, positive = activation, most hits filed as activators. HEK293T ELG1-luciferase reporter, luminescence, 16 h. 330,000 compounds, 1.3% hits; further: % of control where 0% means no effect; nearly all actives have a fitted effect of over 60% in size
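Reporter readout depends on ELG1 protein level, which increases with genetic stress. After 16 hr compound exposure at 37 °C, luciferase activity was quantified using ONE-Glo.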
SMN2 splice up: enhancers of SMN2 splice variant expression | HEK293 SMN2-luciferase splicing reporter, luminescence, 30-36 h | Potency, µM (titrated, usually from 46.1 µM), inactives show top-dose activity change, positive = activation, hits mostly activators | 210,000 compounds, 2.8% hits; further: % of control where 0% means no effect; nearly all actives have a fitted effect of over 55% in size
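HEK293 cells carry an SMN2 minigene-luciferase reporter in which exon 7 inclusion puts luciferase in frame. Cells were seeded at 2000 cells/well, attached for 10-12 hours, then exposed to compounds for 30-36 hours at 37C before ONE-Glo luminescence.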
Rab9 promoter act: activators of Rab9 promoter | Huh7 Rab9 promoter-luciferase reporter, luminescence, 24 h | Potency, µM (titrated, usually from 9.22 µM), without a hit: at the highest dose activation, negative = inhibition, usual class: activators | 320,000 compounds, 2.8% hits; further: % of control where 0% means no effect; nearly all actives have a fitted effect of over 60% in size
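Rab9 promoter-driven luciferase in stably transfected Huh7 cells; 1500 cells/well rested 2 h, exposed to compound in DMSO for 24 h at 37 °C, 5% CO2. Luminescence read 10 min after adding luciferase reagent at ambient temperature.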
KinaseGlo FLuc: blocks Kinase-Glo luciferase, a counter-screen artifact; Q27757; Kinase-Glo luciferase, ATP luminescence, 8 min; Potency, µM (doses to about 38.3 µM), for inactives: top-dose activity change, negative = inhibition, usual class: inhibitors; 200,000 compounds, 0.28% hits; further: on the % scale 0 is the no-effect control and ±100 the full control effect; nearly all actives have a fitted effect of over 60% in size
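Compound is pinned into ATP-containing buffer (10 uM ATP, imidazole pH 7.2, 7 mM MgCl2). Kinase-Glo luciferase reagent is then added. Light output is recorded following an 8-min room-temperature incubation.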
FLuc modulator: inhibits or activates purified firefly luciferase, miR-21 counter-screen. P08659. purified FLuc, Km substrates, luminescence inhibition. Potency, µM (series often up to 57.5 µM), inactives show at the top dose activity change, negative = inhibition, actives largely listed as inhibitors. 360,000 compounds, 6.9% hits. AID 588342;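 further: plate controls were vehicle for no effect and reference inhibitor for full effect; nearly all actives have a fitted effect of over 55% in size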
Target sequence (P08659 whole entry, looked up): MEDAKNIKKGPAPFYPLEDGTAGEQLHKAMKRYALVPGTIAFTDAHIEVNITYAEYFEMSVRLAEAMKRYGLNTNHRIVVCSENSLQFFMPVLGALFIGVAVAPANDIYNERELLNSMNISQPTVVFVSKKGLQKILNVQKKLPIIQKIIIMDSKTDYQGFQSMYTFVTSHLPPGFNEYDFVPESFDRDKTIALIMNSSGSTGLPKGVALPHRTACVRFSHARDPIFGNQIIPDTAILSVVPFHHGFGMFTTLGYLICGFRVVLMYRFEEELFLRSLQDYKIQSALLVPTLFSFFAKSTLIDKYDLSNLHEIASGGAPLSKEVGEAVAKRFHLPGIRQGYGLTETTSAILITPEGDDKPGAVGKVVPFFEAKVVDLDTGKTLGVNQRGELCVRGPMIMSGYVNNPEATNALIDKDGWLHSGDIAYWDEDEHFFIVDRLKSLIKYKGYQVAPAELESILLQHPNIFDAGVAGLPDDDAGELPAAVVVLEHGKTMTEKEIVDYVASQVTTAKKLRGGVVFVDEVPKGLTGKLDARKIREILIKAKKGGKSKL
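Purified P. pyralis luciferase, 10 nM final, with Km-level 10 uM D-luciferin and 10 uM ATP in 50 mM Tris acetate pH 7.5, 10 mM Mg acetate, 0.01% Tween-20, 0.05% BSA; 6-point qHTS titration about 60 µM downward; luminescence read.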
Numbers without * were called inactive; ? = inconclusive; · = no result shown; [ ] = dose if it differs, or a comment. The call rests on the fitted dose curve; in most records, active means well fitted curve in the direction sought with a large enough effect; inconclusive means small, poorly fitted or top-dose-only effect, or another doubt; inactive means no such curve, though single readings can be large; an effect the other way counts as inactive or inconclusive. Potency means the concentration at half of the fitted maximal effect.

SMILES	NPC1 prom act	ELG1 genotoxic	SMN2 splice up	Rab9 promoter act	KinaseGlo FLuc	FLuc modulator
CN(C)c1ccc(NC(=S)NC23CC4CC(CC(C4)C2)C3)cc1	-2%	?	·	?	·	12µM*
CC(=O)n1cc(/C=N/NC(=O)c2cccc(O)c2)c2ccccc21	-3%	13%	·	3%	·	9.5µM*
Cc1ccc(C)c(C(=O)COC(=O)c2ccccc2N2C(=O)C3C4CCC(C4)C3C2=O)c1 (stereo not drawn)	14%	-6%	-7%	6%	0%	7.6µM*
Cc1c(C(=O)Oc2ccc(Br)cc2)sc2ncn(Cc3ccccc3F)c(=O)c12	·	·	·	·	·	-1%
CCOc1ccc(C(=O)Nc2ccc(N3CCCC3)cc2)cc1	0%	4%	-7%	0%	0%	?
O=c1c(O)c(-c2ccccc2)oc2ccccc12	·	·	-36%	·	-3%	·
COc1ccc(N/N=C(/Oc2ccc([N+](=O)[O-])cc2)C(C)=O)cc1	-6%	6%	-9%	-1%	-2%	1%
Cc1ccc2nc(NC(=O)COC(=O)c3ccco3)sc2c1	·	·	30%	·	0%	13µM*
CCOC(=O)/C(=N\Nc1ccc(OC)cc1)c1csc(Nc2ccccc2)n1	1%	11%	2%	-3%	17%	9.5µM*
O=C(O)c1cc(-c2cc(C(=O)O)c3ccccc3n2)nc2ccccc12	0%	-1%	·	-2%	·	?
CC1CN(C(=O)c2ccc(COc3ccc(C(C)C)cc3)o2)CC(C)O1 (stereo not drawn)	?	?	·	?	2%	13µM*
N=c1oc2ccc3ccccc3c2cc1-c1nc(-c2ccccc2)cs1	20%	0%	-18%	8%	0%	-15%
CSc1ccccc1OCc1cc(C(=O)N[C@H]2CCCCNC2=O)no1	2.8µM*	?	·	3.5µM*	·	11µM*
CCOc1cc(C(=O)NCCc2csc3nc(-c4ccccc4F)nn23)cc(OCC)c1OCC	·	·	·	·	·	-13%
O=C1CCCCC1Sc1nnc(Nc2ccccc2)s1 (stereo not drawn)	2.5µM*	?	10µM*	3.2µM*	-2%	19µM*
COc1ccc2nc(NC(=O)Nc3ccccc3)sc2c1	?	?	0.89µM*	0.71µM*	-2%	0.48µM*
N/C(=N\OC(=O)COc1ccccc1)c1ccc(Cl)cc1	0%	?	21%	0%	2%	?
CCOC(=O)c1[nH]c2ccccc2c1NC(=O)c1ccccc1OC	·	·	-13%	·	·	-9%
Cc1ccc(NS(=O)(=O)c2ccc3c(c2)CCCN3C(=O)C2CCC2)c(C)c1	·	·	·	·	·	-19%
Cc1snc(SCC(=O)c2ccc(Cl)cc2)c1C#N	?	10%	-3%	?	1%	?
Cc1ccc(Nc2cc(C)c(C#N)c3nc4ccccc4n23)c(C)c1	·	·	1%	·	·	1%
CC(=O)n1cc(/C=N/NC(=O)c2ccc(Cl)cc2)c2ccccc21	29%	8%	·	23%	·	3.4µM*
Cc1ccc(C(=O)N/C(=C/c2ccco2)C(=O)NCCc2c[nH]c3ccccc23)cc1	-1%	2%	6%	-3%	-2%	15µM*
COc1cccc(/C=N/Nc2nc3ccccc3[nH]2)c1O	-24%	?	·	-16%	·	2.7µM*
CC(=O)Nc1ccc2nc(-c3cccnc3)[nH]c2c1	0%	2%	-12%	12%	-9%	?
COCCn1c(C)cc(C(=O)CSc2cc(C)c3ccc(OC)cc3n2)c1C	7%	2%	·	19%	·	3µM*
Cc1ccc(NC(=O)CSc2nncn3c2cc2sccc23)cc1F	·	·	·	·	·	-2%
COC(=O)C1CC1C(NC(=O)[C@H]1CCCCN1)c1ccccc1 (stereo partly drawn)	·	·	-5%	·	0%	·
CN(C)N=Nc1ccc(S(N)(=O)=O)cc1	-1%	3%	·	-9%	-1%	-2%
COc1ccc(OC)c(CNC(=O)c2ccc(C)c(NC(=O)c3nsc4ccccc34)c2)c1	·	·	·	·	·	-5%

Assay outcomes from PubChem BioAssay.
